Reference: PubChem BioAssay
Calls of active or inactive are those of the source.

How the values were obtained:
[1] = binders of probe aFSTL3 on microarray, primary screen, stem cell growth factor project, biochemical, small-molecule microarray, fluorescence 635/667 (AID 1064); conditions: higher = more signal;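 further: measures binding of the biotinylated anti-FSTL3 antibody to printed compounds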
[2] = binders from COS7 lysate, DM2A8 probe, primary screen, torsin A project, cell lysate, small-molecule microarray, fluorescence 635/667 (AID 1065); conditions: higher = more signal, COS7 lysate expressing mutant human TOR1A
[3] = binders of probe aFGF2 on microarray, primary screen, stem cell growth factor project, biochemical, small-molecule microarray, fluorescence 635/667 (AID 1067); conditions: higher = more signal;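 further: measures binding of biotinylated aFGF2 protein to printed compounds on slides; z-score merges feature fluorescence and signal-to-noise across triplicate slides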
[4] = binders of probe aFGF10 on microarray, primary screen, stem cell growth factor project, biochemical, small-molecule microarray, fluorescence 635/667 (AID 1071); conditions: higher = more signal;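 further: score merges 667 nm spot intensity and signal to noise from triplicate slides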
[5] = biological target: Neurogenic locus notch homolog protein 2 (Homo sapiens) (UniProt Q04721); assay: Notch2 binders on small-molecule microarrays, primary screen, biochemical, small-molecule microarray, 635 nm fluorescence, stem cell growth factors (AID 1073); conditions: Notch2 binding, higher = more signal
[6] = biological target: Pro-neuregulin-1, membrane-bound isoform (Homo sapiens) (UniProt Q02297); assay: NRG1 binders on small-molecule microarrays, primary screen, psychiatric disease protein project, biochemical, small-molecule microarray, fluorescence 635/667 (AID 1075); conditions: NRG1 binding, 635 nm fluorescence, higher = more signal;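 further: score combines 667 nm spot fluorescence with signal to noise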
[7] = test system: Neuregulin-1 EGF-like domain; assay: binders of neuregulin-1 EGF-like domain, primary screen, biochemical, small-molecule microarray, 635 nm fluorescence (AID 1081); conditions: small-molecule microarray binding, higher = more signal;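 further: binding of the protein to compounds printed on small-molecule microarray slides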
[8] = FRG1 promoter luciferase signal modulators, primary screen, FRG1 inhibition for FSHD, cell-based, C2C12 myotubes, firefly/Renilla luciferase, luminescence (AID 1084); conditions: higher = more signal, called active from +8 up or from −8 down
[9] = binders of probe aFST on microarray, primary screen, stem cell growth factor project, biochemical, small-molecule microarray, fluorescence 635/667 (AID 1086); conditions: higher = more signal;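 further: score merges 667 nm fluorescence with signal-to-noise of each printed compound spot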
[10] = binders of probe aHhip on microarray, primary screen, stem cell growth factor project, biochemical, small-molecule microarray, fluorescence 635/667 (AID 1087); conditions: higher = more signal;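 further: score merges spot fluorescence at 667nm with spot signal to noise ratio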
[11] = test system: PRMT1 (protein arginine N-methyltransferase 1); assay: PRMT1 binders on small-molecule microarrays, primary screen, biochemical, small-molecule microarray, 635 nm fluorescence (AID 1088); conditions: small-molecule microarray binding, higher = more signal;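 further: binding of Prmt1 protein to compounds spotted on small-molecule microarray slides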
[12] = yeast growth modulation, basal conditions, primary screen, YJM789 clinical isolate, OD600, 24 h (AID 1089);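 further: growth of clinical yeast isolate S. cerevisiae YJM 789 seeded 1000 cells per well; test concentration not given here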; conditions: S. cerevisiae YJM789 growth, higher = more signal, called active from +8 up or from −8 down
[13] = fission yeast growth modulation, primary screen, strain 972, OD600, 24 h, no modulator (AID 1090);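 further: basal condition with compound alone and no growth modifier present; test concentration not given here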; conditions: S. pombe 972 growth, higher = more signal, called active from +8 up or from −8 down
[14] = S. cerevisiae growth modulation with rapamycin, primary screen, strain BY4716, OD600, 96 h (AID 1091); conditions: higher = more signal, called active from +8 up or from −8 down; further: test concentration not given here
[15] = biological target: Torsin-1A-interacting protein 2 (Homo sapiens) (UniProt Q8NFQ8); assay: LULL1 binders on small-molecule microarray, primary screen, cell lysate, human LULL1 lysate, 635/667 nm fluorescence (AID 1092); conditions: hLULL1 lysate binding, 635 nm fluorescence, higher = more signal;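 further: probe is lysate of COS7 cells overexpressing human LULL1; score merges per-feature 667 nm fluorescence with signal-to-noise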
[16] = E. coli growth modulation, two-sided OD650, primary screen, E. coli filamentation project, strain DRC41, 24 h (AID 1093); conditions: OD650, 24 h, higher = more signal, called active from +8 up or from −8 down;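 further: MC1000 strain lacking acrAB efflux and sulA so SOS filamentation is blocked; test concentration not given here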
[17] = small-molecule microarray binders of probe aLefty2, primary screen, biochemical, biotinylated probe, 635/667 nm fluorescence (AID 1094); conditions: higher = more signal;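 further: score merges spot fluorescence near 667 nm with spot signal-to-noise ratio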
[18] = test system: Noggin (protein binding on small-molecule microarray); assay: Noggin binders on small-molecule microarray, primary screen, biochemical, 635/667 nm fluorescence (AID 1095); conditions: 635 nm fluorescence, higher = more signal;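 further: score merges 667 nm feature fluorescence with signal to noise over triplicate slides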
[19] = biological target: Neurogenic locus notch homolog protein 3 (Homo sapiens) (UniProt Q9UM47); assay: NOTCH3 binders on small-molecule microarray, primary screen, biochemical, 635/667 nm fluorescence (AID 1096); conditions: NOTCH3 binding, 635 nm fluorescence, higher = more signal
[20] = small-molecule microarray binders of probe aEGFR, primary screen, biochemical, biotinylated probe, 635/667 nm fluorescence (AID 1097); conditions: higher = more signal;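 further: probe is a biotinylated anti-EGFR antibody binding compounds printed on slides; score combines fluorescence near 667 nm and signal to noise of each spot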

Torsin-1A-interacting protein 2 (Homo sapiens), sequence (Q8NFQ8 whole entry, looked up): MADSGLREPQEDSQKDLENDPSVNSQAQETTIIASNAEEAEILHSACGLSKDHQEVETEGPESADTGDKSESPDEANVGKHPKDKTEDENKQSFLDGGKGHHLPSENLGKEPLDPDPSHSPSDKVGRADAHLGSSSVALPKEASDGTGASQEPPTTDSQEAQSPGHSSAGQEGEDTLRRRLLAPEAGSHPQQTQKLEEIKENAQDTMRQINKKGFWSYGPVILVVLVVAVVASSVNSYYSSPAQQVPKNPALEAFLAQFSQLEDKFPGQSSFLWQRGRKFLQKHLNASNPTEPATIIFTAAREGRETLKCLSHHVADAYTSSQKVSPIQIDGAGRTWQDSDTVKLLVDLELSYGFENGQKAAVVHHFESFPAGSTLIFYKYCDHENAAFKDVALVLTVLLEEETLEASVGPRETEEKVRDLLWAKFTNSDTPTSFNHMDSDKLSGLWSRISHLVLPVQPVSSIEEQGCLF
Neurogenic locus notch homolog protein 2 (Homo sapiens), sequence (Q04721 whole entry, looked up, canonical isoform): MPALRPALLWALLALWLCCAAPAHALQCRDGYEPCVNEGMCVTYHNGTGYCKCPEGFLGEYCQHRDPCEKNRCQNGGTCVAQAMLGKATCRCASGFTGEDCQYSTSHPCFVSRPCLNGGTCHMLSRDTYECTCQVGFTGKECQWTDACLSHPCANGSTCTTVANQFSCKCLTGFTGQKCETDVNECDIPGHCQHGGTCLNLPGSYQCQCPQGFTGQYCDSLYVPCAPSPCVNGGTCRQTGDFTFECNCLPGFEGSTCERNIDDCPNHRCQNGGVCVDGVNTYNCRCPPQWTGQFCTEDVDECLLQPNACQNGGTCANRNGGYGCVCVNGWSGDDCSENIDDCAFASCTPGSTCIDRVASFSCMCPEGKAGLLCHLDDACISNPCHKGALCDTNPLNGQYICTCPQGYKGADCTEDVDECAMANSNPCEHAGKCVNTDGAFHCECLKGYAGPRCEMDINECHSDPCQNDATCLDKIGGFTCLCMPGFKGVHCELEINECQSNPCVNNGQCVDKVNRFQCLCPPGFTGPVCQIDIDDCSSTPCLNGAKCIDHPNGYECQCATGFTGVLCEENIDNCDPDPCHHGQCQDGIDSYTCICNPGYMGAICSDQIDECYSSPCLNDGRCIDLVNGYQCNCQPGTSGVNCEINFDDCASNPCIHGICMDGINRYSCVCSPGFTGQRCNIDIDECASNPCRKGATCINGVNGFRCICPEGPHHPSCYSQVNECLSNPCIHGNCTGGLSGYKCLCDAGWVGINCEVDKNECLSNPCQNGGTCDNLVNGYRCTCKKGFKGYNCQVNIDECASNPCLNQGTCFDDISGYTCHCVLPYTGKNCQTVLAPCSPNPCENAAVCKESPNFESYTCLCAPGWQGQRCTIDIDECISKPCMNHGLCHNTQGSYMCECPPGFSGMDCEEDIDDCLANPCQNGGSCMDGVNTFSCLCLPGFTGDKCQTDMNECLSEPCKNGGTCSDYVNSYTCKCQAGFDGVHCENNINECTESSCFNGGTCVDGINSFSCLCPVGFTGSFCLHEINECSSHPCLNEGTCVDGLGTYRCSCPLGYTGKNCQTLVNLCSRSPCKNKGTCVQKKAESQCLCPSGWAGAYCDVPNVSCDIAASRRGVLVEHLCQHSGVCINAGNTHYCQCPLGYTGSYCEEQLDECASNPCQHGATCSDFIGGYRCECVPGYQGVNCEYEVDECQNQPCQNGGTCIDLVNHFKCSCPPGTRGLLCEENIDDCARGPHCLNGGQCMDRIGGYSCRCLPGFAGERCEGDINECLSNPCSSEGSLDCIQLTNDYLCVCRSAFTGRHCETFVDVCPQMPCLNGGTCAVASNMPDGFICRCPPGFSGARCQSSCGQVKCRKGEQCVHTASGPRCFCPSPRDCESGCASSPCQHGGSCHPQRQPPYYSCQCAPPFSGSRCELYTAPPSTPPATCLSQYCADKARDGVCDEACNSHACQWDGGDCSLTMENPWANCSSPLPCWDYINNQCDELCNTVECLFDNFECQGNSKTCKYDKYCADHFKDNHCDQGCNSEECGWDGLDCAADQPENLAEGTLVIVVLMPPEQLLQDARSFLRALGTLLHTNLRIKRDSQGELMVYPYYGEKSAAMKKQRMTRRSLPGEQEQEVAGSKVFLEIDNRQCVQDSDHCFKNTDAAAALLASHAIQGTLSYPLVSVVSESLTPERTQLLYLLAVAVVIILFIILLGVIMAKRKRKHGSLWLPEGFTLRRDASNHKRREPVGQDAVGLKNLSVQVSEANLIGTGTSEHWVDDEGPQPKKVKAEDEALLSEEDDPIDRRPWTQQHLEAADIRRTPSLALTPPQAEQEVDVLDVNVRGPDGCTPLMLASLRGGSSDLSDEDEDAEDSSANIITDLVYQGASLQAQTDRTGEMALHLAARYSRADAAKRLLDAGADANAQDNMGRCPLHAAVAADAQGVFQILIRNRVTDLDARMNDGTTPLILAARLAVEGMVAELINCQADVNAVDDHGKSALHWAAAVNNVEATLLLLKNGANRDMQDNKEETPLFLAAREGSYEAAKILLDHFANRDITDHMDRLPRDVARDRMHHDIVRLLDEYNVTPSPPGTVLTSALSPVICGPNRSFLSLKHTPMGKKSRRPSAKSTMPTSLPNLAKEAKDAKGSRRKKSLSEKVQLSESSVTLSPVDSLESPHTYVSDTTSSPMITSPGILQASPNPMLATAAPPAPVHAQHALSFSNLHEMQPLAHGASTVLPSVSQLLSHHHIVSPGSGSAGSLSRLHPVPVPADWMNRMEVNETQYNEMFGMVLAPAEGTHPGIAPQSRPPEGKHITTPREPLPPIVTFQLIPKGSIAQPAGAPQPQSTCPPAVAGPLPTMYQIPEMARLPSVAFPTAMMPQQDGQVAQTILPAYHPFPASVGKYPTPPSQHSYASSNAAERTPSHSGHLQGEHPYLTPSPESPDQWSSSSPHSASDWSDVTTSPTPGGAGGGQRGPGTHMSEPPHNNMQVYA
Pro-neuregulin-1, membrane-bound isoform (Homo sapiens), sequence (Q02297 whole entry, looked up, the tested form may be a part, canonical isoform): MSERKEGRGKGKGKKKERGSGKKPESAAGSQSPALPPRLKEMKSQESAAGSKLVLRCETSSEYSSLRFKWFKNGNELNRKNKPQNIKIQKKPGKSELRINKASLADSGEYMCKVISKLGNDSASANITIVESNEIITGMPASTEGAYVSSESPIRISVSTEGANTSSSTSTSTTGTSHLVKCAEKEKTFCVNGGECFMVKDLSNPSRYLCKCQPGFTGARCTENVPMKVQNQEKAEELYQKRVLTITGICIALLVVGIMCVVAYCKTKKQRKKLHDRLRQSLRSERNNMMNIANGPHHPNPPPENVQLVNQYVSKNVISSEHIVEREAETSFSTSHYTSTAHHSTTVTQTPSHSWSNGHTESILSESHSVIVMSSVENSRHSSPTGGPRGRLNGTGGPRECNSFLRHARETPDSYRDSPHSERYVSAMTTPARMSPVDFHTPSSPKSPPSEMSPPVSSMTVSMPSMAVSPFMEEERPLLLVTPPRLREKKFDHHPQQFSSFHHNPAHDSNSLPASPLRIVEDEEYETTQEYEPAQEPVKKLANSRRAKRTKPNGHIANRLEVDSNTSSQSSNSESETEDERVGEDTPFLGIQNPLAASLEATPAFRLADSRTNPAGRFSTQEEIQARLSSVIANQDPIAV

SMILES | composite z-score [1] | composite z-score [2] | composite z-score [3] | composite z-score [4] | composite z-score [5] | composite z-score [6] | composite z-score [7] | z-score [8] | composite z-score [9] | composite z-score [10] | composite z-score [11] | z-score [12] | z-score [13] | z-score [14] | composite z-score [15] | z-score [16] | composite z-score [17] | composite z-score [18] | composite z-score [19] | composite z-score [20]
COc1ccc(O[C@H]2C=C[C@@H](c3ccccc3)O[C@@H]2CON=C2[C@H]3CCn4c(=O)n(-c5ccccc5)c(=O)n4[C@H]3[C@H](O)[C@@H]3O[C@H]23)cc1 | -0.135 | 0.451 | -0.0973 | 0.372 | 1.24 | 0.238 | 0.63 | -0.243 (inactive) | 0.358 | 0.197 | 1.3 | -0.417 (inactive) | 0.444 (inactive) | 0.661 (inactive) | 0.86 | -0.745 (inactive) | -0.206 | 0.437 | 0.863 | 0.0009
CON=C[C@@H](NS(=O)(=O)c1ccc(C)cc1)[C@H](C)C=CCC(=O)OC | -0.303 | 0.0827 | -0.125 | -0.224 | -0.98 | -0.23 | 0.0812 | 0.494 (inactive) | -0.371 | -0.189 | -0.327 | 0.903 (inactive) | 0.435 (inactive) | 0.719 (inactive) | -0.312 | 0.306 (inactive) | -0.138 | 0.26 | -0.0877 | -0.289
CCOC(=O)[C@H](Cc1ccccc1)NC(=O)CCC1CC(OC(=O)NCc2cccc3ccccc23)CC2(CCCC(COC(=O)NCC(c3ccccc3)c3ccccc3)O2)O1 (stereo not given in full) | -0.222 | 0.578 | -0.0753 | 0.326 | 0.928 | 0.301 | 1.04 | 0.631 (inactive) | 0.329 | -0.169 | 1.5 | -0.803 (inactive) | -0.463 (inactive) | -1.07 (inactive) | 1.17 | -1.09 (inactive) | -0.147 | 0.504 | 0.851 | 0.0117
CCC(=O)[C@@]1(O)C(=O)N2C(=C3C(=O)OCC[C@@H]31)N(Cc1ccccc1)C(C)=C(C(=O)OC)[C@H]2c1ccccc1 | -0.268 | 0.364 | -0.167 | 0.342 | 0.355 | -0.13 | 0.0811 | 0.105 (inactive) | 0.179 | 0.176 | 0.374 | 0.725 (inactive) | -0.612 (inactive) | 0.0739 (inactive) | 0.399 | 0.568 (inactive) | -0.232 | 0.644 | 0.367 | -0.0059
CC(C)CON=C1C[C@@H](O)[C@@H](O)[C@@H]2[C@@H]3C(=O)N(C4CCCCC4)C(=O)[C@@H]3CC[C@H]12 | -0.475 | 0.6 | -0.0383 | 0.848 | 1.14 | 0.936 | 0.743 | -0.276 (inactive) | 0.272 | -0.169 | 1.42 | 0.0058 (inactive) | 0.303 (inactive) | -0.393 (inactive) | 1.1 | 0.411 (inactive) | -0.0396 | 0.683 | 1.13 | -0.0817
